Screening data as filed in PubChem.
hgDAF12 agonist – agonists of H. glycines DAF-12 nuclear receptor; HEK293 GAL4-hgDAF12 UAS-luciferase reporter, agonist luminescence; normalized to butyrate control; activation, % at 6.8 µM; 370,000 compounds, 1.8% hits;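 active = activation above a cutoff set at the mean of all screened compounds plus 3 SD, cut at about 10% in these data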;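 note: 0% = DMSO wells and 100% = sodium butyrate wells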
DAX1 inh-1 – DAX1 (NR0B1) inhibition, primary screen; 370,000 compounds, 1.1% hits; HEK293T StAR-luciferase reporter, SF-1/DAX-1 repression relief; inhibition, % at 6.8 µM;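 active = inhibition above the mean over all tested compounds plus 3 SD, cut at about 3.6% in these data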;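 note: 0% = DAX-1 cells with DMSO and 100% = cells lacking DAX-1 with DMSO; higher inhibition means more luminescence from relief of DAX-1 repression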
hcDAF12 agonist – H. contortus DAF-12 activation, primary screen | HEK293 hcDAF-12 lit1-tk-luc reporter, luminescence; 0% DMSO, 100% Δ7-dafachronic acid | activation, % at 6.8 µM | 370,000 compounds, 1.4% hits;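 active = activation above the mean of all tested compounds plus 3 SD, cut at about 5.5% in these data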;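 note: 100% = response to 3 µM Δ7-dafachronic acid high control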
ssDAF-12 act – activators of S. stercoralis DAF-12 nuclear receptor; HEK293 ssDAF-12/GRIP1 lit1-tk-luc reporter, luminescence; % of 3 µM dafachronic acid response; activation, % at 6.8 µM; 370,000 compounds, 1% hits; AID 652126;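 active = activation above the mean over all tested compounds plus 3 SD, cut at about 0.9% in these data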;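 note: 0% = DMSO-only wells and 100% = 3 µM delta7-dafachronic acid wells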
DAX1 inh-2 – NR0B1 (DAX1) inhibition | P51843 | HEK293 Gal4-DAX1 luciferase reporter, luminescence | 340,000 compounds, 0.99% hits | inhibition, % at 6.75 µM;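 active = inhibition above the mean over all tested compounds plus 3 SD, cut at about 4.2% in these data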;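 note: 0% = DAX1-transfected cells with DMSO and 100% = empty-vector control cells with DMSO; inhibition shows as a rise in luminescence from relieved DAX1 repression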
Target sequence (P51843 207-470 limits assumed): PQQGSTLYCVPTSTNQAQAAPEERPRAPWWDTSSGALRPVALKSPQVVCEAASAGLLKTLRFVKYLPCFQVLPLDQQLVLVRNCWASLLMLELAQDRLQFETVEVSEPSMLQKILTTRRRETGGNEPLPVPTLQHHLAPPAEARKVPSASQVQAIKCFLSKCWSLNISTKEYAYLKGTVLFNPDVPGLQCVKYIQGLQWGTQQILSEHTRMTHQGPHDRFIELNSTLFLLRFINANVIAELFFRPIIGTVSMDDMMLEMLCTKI
SMARCA2 act – increases SMARCA2 function in MMTV reporter cells. activation, % at 9.1 µM. AID 652017. MG213 cells, MMTV-luciferase reporter, dexamethasone, overnight. 370,000 compounds, 1% hits; in the data active = activation above about 7.8%;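 note: 0% = vehicle wells and 100% = reference activator wells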
An asterisk follows results filed as active; . = no result given. The list is not random: actives were taken first. Their share in the collection is about 4.8%.

SMILES | hgDAF12 agonist | DAX1 inh-1 | hcDAF12 agonist | ssDAF-12 act | DAX1 inh-2 | SMARCA2 act
CCCCOCCCNC(=O)C[C@@H]1C[C@@]2(C(=O)OC)CC(C)(C)CC=C2N(CCc2ccc(OC)c(OC)c2)C1=O | -1.5 | 0.3 | -1.2 | -1.6 | . | 5.0
C=CCN1C(=O)[C@@H](CC(=O)NCCCCc2ccccc2)[C@]2(C(=O)OC)CCCCC=C12 | 0.9 | -0.1 | -0.1 | -1.6 | . | -2.6
COC(=O)C1=C(C)N(Cc2ccc(F)cc2)C(=S)NC1c1ccc(Cl)cc1 (stereo not drawn) | 2.7 | -0.3 | -1.7 | -1.4 | . | -3.9
CC(CNC(=O)COC(=O)c1cccnc1Cl)c1ccccc1 (stereo not drawn) | 5.0 | 3.1 | 1.4 | 1.2* | -1.0 | -2.3
O=C(COc1ncnc2ccccc12)c1ccc(Cl)cc1 | 11.1* | 1.9 | 1.5 | -0.9 | 0.2 | 7.8*
CCCCCCc1ccc(-c2ncc(N)cn2)cc1 | 11.3* | 2.4 | 2.3 | -0.6 | 0.7 | 0.7
COC(=O)c1sc(NC(=S)NC(=O)c2cccc(Br)c2)nc1C | 3.8 | -0.2 | 3.8 | -0.3 | 4.6* | 3.0
O=S1(=O)N[C@@H](Cc2ccccc2)COc2cccc(NCCO)c21 | 4.8 | -0.2 | 0.4 | -0.7 | . | 1.3
O=C(NCc1ccccc1)[C@H]1CCCN1C(=O)[C@H]1CCCN1C(=O)c1ccc(Cl)cc1 | -0.2 | -0.9 | -0.5 | -1.0 | . | -3.6
O=C(Nc1ccc2c(c1)OCO2)c1ccc(CO)cc1 | 7.9 | 4.2* | 3.0 | 0.2 | 0.6 | 3.5
CC(C)NC(=O)N(C)C[C@@H]1OCc2ccccc2-c2c(n(C)c3ccccc23)C(=O)N([C@@H](C)CO)C[C@@H]1C | 0.0 | 0.1 | -0.4 | -0.5 | -0.9 | -2.8
CN(C)c1cccc2c(S(=O)(=O)NCC3CCN(C(=O)C(=O)c4cccs4)CC3)cccc12 | -0.6 | -0.5 | -1.5 | -0.6 | . | -6.4
CCOC(=O)N1CCN(S(=O)(=O)c2ccc(C(=O)N(CCCN(C)C)c3nc4ccc(OC)cc4s3)cc2)CC1 | -1.4 | 3.6* | 2.3 | -0.4 | -0.7 | -0.3
COC(=O)CSc1nnc(-c2n[nH]c3c2CCC3)n1N | 0.2 | 0.5 | -0.4 | -1.1 | . | -4.5
CCOC(=O)C1(Cc2ccc(OC)cc2)CCN(C(=O)c2cc3ccccc3[nH]2)CC1 | 2.8 | 1.1 | 3.5 | 0.9* | 1.3 | 2.6
O=C1Cn2nnc(-c3ccccc3)c2C2c3cc(Br)ccc3CCN12 (stereo not drawn) | 0.6 | 0.3 | 0.2 | -0.2 | . | -1.4
Cc1cc(C)n2c(Nc3ccc4c(c3)OCCO4)c(-c3ccc(F)cc3)nc2n1 | 6.3 | 4.3* | 2.9 | -0.4 | . | 3.3
Cc1nc(CSc2nnc(C)s2)cs1 | 3.5 | 0.8 | -1.3 | -1.0 | 4.7* | -5.5
N#C/C(=C(/O)CCl)c1nc(-c2ccccc2)cs1 | 3.1 | 1.4 | 3.7 | 1.3* | -0.1 | -0.6
O=C(Nc1ccc(F)c(Cl)c1)c1ccc2c(c1)OCO2 | 10.7* | 2.3 | 6.2* | 0.3 | 2.6 | 3.5
CCCn1c(-c2ccc[nH]c2=O)nc2cc(C)c(C)cc21 | 8.1 | 2.7 | 3.4 | 1.1* | 4.4* | 2.1
O=C(O)/C=C/c1cccc2c1OCCO2 | 0.1 | 0.2 | -1.6 | -1.6 | 7.2* | -0.3
CCCc1nn(C)c(C(N)=O)c1[N+](=O)[O-] | 1.5 | 0.9 | 5.2 | 1.0* | 0.9 | -0.1
CC(CN1CCCCC1)OC(=O)c1ccc2c(c1)OCCO2 (stereo not drawn) | 6.6 | 1.0 | 4.0 | -0.5 | -0.3 | 1.3
CCOC(=O)N1CCC(n2c(SCC(=O)NCCC3=CCCCC3)nc3ccccc3c2=O)CC1 | -1.6 | -0.9 | -3.6 | -2.1 | 4.4* | 1.1
SMILES | hgDAF12 agonist | DAX1 inh-1 | hcDAF12 agonist | ssDAF-12 act | DAX1 inh-2 | SMARCA2 act
Cc1c(NC(=O)CSc2ncnc3c2cnn3-c2ccccc2)c(=O)n(-c2ccccc2)n1C | -0.2 | -3.5 | -2.2 | -0.7 | -1.5 | -3.1
Cc1nn(-c2ccccc2)c(N)c1Sc1cccc([N+](=O)[O-])c1 | 5.3 | -1.2 | -3.9 | -0.8 | -1.5 | -2.5
COc1cc(O)cc2occ(-c3ccc(O)cc3)c(=O)c12 | 1.2 | -0.2 | 0.4 | -1.3 | 1.7 | 2.0
Cc1ccc(NC(=O)Cn2c(=O)n(Cc3ccco3)c(=O)c3ccccc32)c(C)c1 | -1.0 | 0.2 | 0.7 | -0.9 | -0.7 | -4.8
COc1ccc(NC(=O)c2ccc3c(c2)OCO3)cc1Cl | 10.5* | 4.0* | 2.6 | 0.7 | 1.9 | 2.6
CN1CCN(c2ccc(NC(=O)c3ccccc3Br)cc2)CC1 | 5.6 | 1.1 | 4.5 | -0.7 | 2.0 | 4.2
CC(C)=CCN1CCN(Cc2c[nH]c3ccccc23)CC1CCO (stereo not drawn) | 3.5 | -0.1 | 2.6 | 0.9* | 0.2 | 0.6
CC(C)(C)C(=O)OC12CCCN(C1)/C(=C/c1ccccc1)C2 (stereo not drawn) | 5.7 | 0.9 | -1.2 | -1.1 | . | -4.6
O=C(/C=C(\Nc1cc(Cl)c(F)c(Cl)c1)c1ccccc1)c1ccccc1 | 0.9 | 0.4 | 2.4 | -0.8 | . | -3.5
CCc1cccc2c(C(=O)CN3C(=O)NC4(CCCCC4)C3=O)c[nH]c12 | -8.0 | 3.9* | -1.1 | -1.6 | -0.5 | 5.9
Cn1nccc1C(=O)Nc1sc2c(c1C(N)=O)CCCC2 | 5.2 | 0.5 | 1.7 | -0.7 | -1.4 | 3.3
O=C1CCC(=O)N(O)CCCCCNC(=O)CCC(=O)N(O)CCCCNC(=O)CCC(=O)N(O)CCCCCN1 | 3.0 | -0.4 | -0.7 | -0.2 | 5.3* | -1.6
CC1CCCN(S(=O)(=O)c2coc(C(N)=O)c2)C1 (stereo not drawn) | 3.0 | -0.1 | -0.5 | -1.6 | 5.1* | 0.1
CCCCN=C(N)NC(=O)OCc1ccccc1 | 5.2 | 1.8 | 3.9 | -0.1 | . | -0.7
CC[C@@H](C)[C@@H]1CN([C@@H](C)CN2CCC[C@H]2CN2C(N)=NC[C@@H]2Cc2ccccc2)C(=N)N1CCc1ccc(Cl)c(Cl)c1 | . | . | . | . | 5.2* | .
Cc1ncoc1C(=O)N1CCc2c([nH]c3ccccc23)C1C1CCCCC1 (stereo not drawn) | 8.1 | 0.7 | 6.1* | 0.7 | -0.6 | 0.0
COCC(=O)Nc1ccc(OC)c(Cl)c1 | -1.6 | 0.3 | -0.9 | -1.3 | 0.7 | 5.1
Cc1ccc(-n2nc(C)c(=O)c(-c3ccccc3)c2NC(=O)c2cccs2)cc1 | 0.3 | -0.2 | -2.3 | -0.9 | 5.5* | -0.3
O=C(N[C@H](Cc1ccccc1)C(=O)N(CCC1=CCCCC1)CC1CC1)[C@H]1O[C@@H](n2ccc(=O)[nH]c2=O)[C@H](O)[C@@H]1O | 0.3 | 0.7 | 1.9 | -0.9 | . | 0.9
O=C(/C=C/c1ccccc1)NCCOc1ccccc1 | 5.7 | 0.8 | 1.9 | -0.4 | 2.3 | 7.8*
COC(=O)c1ccc(C(=O)Nc2ccc3nc(-c4ccncc4)[nH]c3c2)cc1 | -3.2 | -1.3 | -0.8 | -1.2 | -0.1 | -0.7
CCOc1cccc(C(=O)Nc2ccc3c(c2)OCCO3)c1 | 8.1 | 2.6 | 5.5 | 0.9* | -1.3 | -0.1
Nc1nc2c(ncn2[C@@H]2O[C@H](C(=O)N[C@@H](Cc3ccccc3)C(=O)NCC3CCCCC3)[C@@H](O)[C@H]2O)c(=O)[nH]1 | -1.3 | -1.2 | -0.3 | -0.8 | . | 5.4
